# Results: PubChem BioAssay (NCATS)
# Records with an inconclusive call do not appear. Unmarked numbers belong to inactive results. Active and inactive are the calls of the source. Calls come from the whole dose curve; as a rule, active = well fitted inhibition curve with a large enough effect; inconclusive = small, poorly fitted or top-dose-only effect, or effect the other way; inactive = flat fitted curve, though single readings scatter.
# Target: ATP-dependent 6-phosphofructokinase (Trypanosoma brucei brucei) (UniProt O15648)
# Experiment: qHTS Assay to Find Inhibitors of T. brucei phosphofructokinase: hit validation (AID 492961);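 for activity change, negative = inhibition: luminescence reports ADP formed as PFK phosphorylates fructose-6-phosphate with ATP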
# Settings: T. brucei PFK, ADP-Glo luminescence; series mostly up to 51.4 µM; activity change, negative = inhibition: at the top concentration
# Source text: NIH Molecular Libraries Probe Production Network [MLPCN] NIH Chemical Genomics Center [NCGC] Grant: 1 R03 MH092153-01 PI Name: Malcolm Walkinshaw, University of Edinburgh NCGC Assay Overview: Various species of the protozoan family Trypanosomatidae are responsible for a range of serious human diseases in tropical and subtropical areas of the world. […] Many of the disorders caused by trypanosomatids are fatal if left untreated, but most currently used drugs are inefficient and toxic. […] Oxidative metabolism involving the mitochondrial tricarboxylic acid cycle and oxidative phosphorylation are repressed in these parasites, and recent RNA interference (RNAi) experiments have shown that even partial depletion of certain individual glycolytic enzymes can lead to the death of cultured parasites. One such glycolytic enzyme, phosphofructokinase (PFK), catalyzes the formation of fructose-1,6-bisphosphate (F1,6BP) and ADP from fructose-6-phosphate (F6P) and ATP, and in many metabolic circumstances makes an important contribution to the control of flux through the glycolytic pathway. As a specific glycolytic target, PFK is particularly attractive as it catalyzes the first irreversible step in glycolysis, and structural and kinetic studies have shown very substantial and essential differences from corresponding host enzymes, allowing for the discovery of parasite-selective inhibitors. The goal of this screen is to find small-molecule inhibitors of T. brucei PFK using a biochemical assay that measures PFK activity as a function of ADP production. A luminescence-based assay for T. brucei PFK activity has been developed which uses luciferase to detect production of ADP. Traditional luciferase-based nucleotide detection reagents rely on ATP production as a direct substrate for the luciferase reaction; however, PFK catalyzes the transfer of a phosphate from ATP to F6P, resulting in the net depletion of ATP. To directly measure the ADP product of the PFK reaction, we used the ADP-Glo detection kit (Promega), which utilizes two separate reactions to 1) deplete all remaining uncatalyzed ATP and 2) convert all remaining ADP to ATP, which is then detected through a traditional luciferase-coupled reaction. Compounds were screened as a concentration-titration series that ranged from 57 uM to 0.7 nM.
# NCGC Assay Protocol Summary: Substrate buffer was dispensed into white, solid 1536-well plates at 3uL/well in 0.1M triethanolamine (TEA) buffer, pH 8.0, containing final concentrations of 5 mM MgCl2, 0.01% Tween20, 0.5 mM fructose-6-phosphate (F6P) and 0.1mM ATP. Then, 23 nL of compounds or DMSO were delivered to each well using a pin tool. One uL T. brucei PFK (0.1M TEA, 0.01% Tween20, 0.1% bovine serum albumin (BSA) and 1.25nM PFK, final concentrations) was then dispensed, and plates were incubated at room temperature for 45 min. The luminescent detection reagent, ADP-Glo (Promega), was then added in two steps: the first reagent, ADP-Glo (which converts remaining uncatalyzed ATP), was added at 2.5uL/well and incubated for ten minutes at room temperature, and the second component, Kinase Detection reagent (which converts ADP to ATP as a substrate for luciferase-based luminescence), was added immediately after at 5uL/well, followed by one final ten minute room temperature incubation. The plates were measured on a ViewLux plate reader for luminescent signal using a clear filter with a one second exposure. The %Activity was determined from the corrected luminescence values. As no specific T. brucei PFK inhibitors have been identified in the literature, 1x (1.25nM) and 0x PFK enzyme controls (untreated) were included to normalize %Activity of identified inhibitors; 0x enzyme values corresponded to 100%Activity (full inhibition), while 1x PFK enzyme values were used to normalize 0%Activity (no inhibition). Concentration-response curves were fitted to the signals arising from the resulting luminescence. […]
# Potency is the fitted concentration of half-maximal effect.
# Chain of ATP-dependent 6-phosphofructokinase (Trypanosoma brucei brucei) (O15648 whole entry, looked up): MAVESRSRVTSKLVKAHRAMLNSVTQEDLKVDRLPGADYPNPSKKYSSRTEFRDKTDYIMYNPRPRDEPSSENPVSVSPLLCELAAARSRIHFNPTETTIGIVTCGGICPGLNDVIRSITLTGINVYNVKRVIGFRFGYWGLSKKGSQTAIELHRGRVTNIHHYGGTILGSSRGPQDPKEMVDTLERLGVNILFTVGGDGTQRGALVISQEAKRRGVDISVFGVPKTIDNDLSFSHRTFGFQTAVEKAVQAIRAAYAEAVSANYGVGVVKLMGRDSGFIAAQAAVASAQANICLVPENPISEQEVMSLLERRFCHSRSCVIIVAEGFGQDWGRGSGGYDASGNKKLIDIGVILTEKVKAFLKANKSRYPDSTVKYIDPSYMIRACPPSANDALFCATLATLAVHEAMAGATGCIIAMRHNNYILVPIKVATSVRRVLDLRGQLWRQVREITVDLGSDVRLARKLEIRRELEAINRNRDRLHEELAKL
SMILES,"activity change, negative = inhibition",Potency
Cc1ccc(Cl)c(O)c1,11.1%,
O=C(O)COc1ccccc1,8.74%,
CCCCCCCCCC(CC)c1ccc(S(=O)(=O)O)cc1 (stereo unspecified),6.51%,
CN(C)[C@@H]1C(=O)C(C(N)=O)=C(O)[C@@]2(O)C(=O)C3=C(O)c4c(O)cccc4[C@@](C)(O)[C@H]3[C@H](O)[C@@H]12,-1.17%,
C=CCN1CC[C@]23CCCCC2[C@H]1Cc1ccc(O)cc13 (stereo partly specified),-0.133%,
Cc1cc(O)ccc1Cl,-11.6%,
O=C(O)C(Cl)Cl,1.09%,
CCCN1CCC[C@H](c2cccc(O)c2)C1,-28.3%,
O=[N+]([O-])c1ccc([As](=O)(O)O)cc1,3.07%,
CC(C)NC(C)Cc1ccc(I)cc1 (stereo unspecified),-11.9%,
C#CC1(O)CCC2C3CCC4=CC(=O)CCC4(C)C3CCC21C (stereo unspecified),-9.57%,
C[C@]12CCC(=O)C(O)=C1CC[C@@H]1[C@H]3CCC(=O)[C@@]3(C)CC[C@@H]12,-1.37%,
CC[N+]1(CCOC(=O)C(O)(c2ccccc2)c2ccccc2)CCCCC1,3.47%,
C1CCC(NC2CCCCC2)CC1,-7.85%,
NC(=O)CN1CC(O)CC1=O (stereo unspecified),8.71%,
c1ccc(C2(c3ccccc3)CC2C2=NCCN2)cc1 (stereo unspecified),10.6%,
NC1=NC(=O)N2CC12 (stereo unspecified),-9.23%,
CC(=O)[O][Hg][c]1ccccc1,,7.94 µM (active)
CCCCCCCCCCCCCCCC[N+](C)(C)C,21.2%,
COC(C)(C)CCCC(C)C/C=C/C(C)=C/C(=O)OC(C)C (stereo unspecified),4.92%,
CC(=O)OCC1=C(C(=O)O)N2C(=O)[C@@H](N)[C@@H]2SC1,9.07% [at 24.3 µM],
